Test results taken from PubChem BioAssay (EPA / NIEHS).
The source made the active and inactive calls. The calls were made as follows: active = hit-call score of the fitted dose curve at least 0.9, where 1 is the maximum; inactive = score below 0.9.

Experiments:
[1] = biological target: Transcription factor E2F1 (Homo sapiens) (UniProt Q01094); assay: ATG_E2F_CIS: Attagene CIS-FACTORIAL HepG2 Assay for human E2F Transcription Factor 1 (AID 2282935); details: HepG2 Attagene cis-reporter, E2F reporter RNA transcripts; actives raise or lower the signal
Chain of Transcription factor E2F1 (Homo sapiens) (Q01094 whole entry, looked up): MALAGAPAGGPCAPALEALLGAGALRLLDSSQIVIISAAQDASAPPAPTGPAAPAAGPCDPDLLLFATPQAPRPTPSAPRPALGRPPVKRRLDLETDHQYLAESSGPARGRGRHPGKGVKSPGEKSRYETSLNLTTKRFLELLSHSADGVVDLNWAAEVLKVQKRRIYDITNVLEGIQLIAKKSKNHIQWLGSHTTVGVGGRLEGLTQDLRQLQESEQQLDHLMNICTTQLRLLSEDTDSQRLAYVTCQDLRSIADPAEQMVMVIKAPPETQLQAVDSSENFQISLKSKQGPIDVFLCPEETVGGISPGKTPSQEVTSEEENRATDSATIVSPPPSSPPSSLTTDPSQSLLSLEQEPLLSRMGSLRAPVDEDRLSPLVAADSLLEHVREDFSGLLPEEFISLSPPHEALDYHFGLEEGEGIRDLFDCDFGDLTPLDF
Procedure, shortened: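 Total RNA from 24 h-treated, reporter-transfected HepG2 cells undergoes DNase I treatment, oligo(dT) reverse transcription, PCR and 6-FAM primer extension before capillary electrophoresis.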

[2] = ATG_E_Box_CIS: Attagene CIS-FACTORIAL HepG2 Assay for human Enhancer Box (E-box) (AID 2282936); details: HepG2 E-box cis-reporter transcription, actives raise or lower the signal
Procedure, shortened: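 DMSO served as negative control and baseline for bidirectional fitting. Human hepatoma HepG2 cells, transiently transfected with cis-reporter constructs, were dosed 24 h; reporter mRNA read by RT-PCR and capillary electrophoresis.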

[3] = ATG_M_61_CIS: Attagene CIS-FACTORIAL HepG2 Assay for M61 Transcription Factor (Internal Marker) (AID 2282937); details: HepG2 Attagene CIS-FACTORIAL M61 internal marker reporter; actives raise or lower the signal
Procedure, shortened: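 Endogenous transcription factor activity in HepG2 is read through transiently transfected cis-element reporter units. After 24 h dosing, RNA undergoes reverse transcription, PCR and primer extension with 6-FAM before capillary electrophoresis; DMSO-referenced bidirectional fit.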

[4] = ATG_EGR_CIS: Attagene CIS-FACTORIAL HepG2 Assay for human Early Growth Response 1 (EGR1) (AID 2282938); details: HepG2 Attagene CIS-FACTORIAL EGR reporter mRNA; actives raise or lower the signal
Procedure, shortened: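 Activity is taken as induction or loss of reporter mRNA versus DMSO, fitted bidirectionally. Transcripts from cis-regulated reporter units in transiently transfected HepG2 were measured after 24 h by RT-PCR with capillary electrophoresis.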

[5] = ATG_M_19_CIS: Attagene CIS-FACTORIAL HepG2 Assay for M19 Transcription Factor (Internal Marker) (AID 2282939); details: HepG2 Attagene CIS-FACTORIAL M19 internal marker reporter; actives raise or lower the signal
Procedure, shortened: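 Background-control endpoint from a multiplexed HepG2 reporter panel. Cells carrying cis-regulated reporter constructs are treated 24 h, then reporter transcripts are amplified, fluorescently labelled and sized by capillary electrophoresis. DMSO defines baseline.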

[6] = ATG_ERE_CIS: Attagene CIS-FACTORIAL HepG2 Assay for Estrogen Response Element (ERE) (AID 2282940); details: HepG2 ERE cis-reporter, Attagene RNA transcript; actives raise or lower the signal
Procedure, shortened: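 Cells used were human hepatoma HepG2, transfected with multiple reporter transcription units under cis-regulatory promoters. Reporter mRNA, read 24 h post-dosing via fluorescent RT-PCR products on capillary electrophoresis, was fitted bidirectionally relative to DMSO.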

[7] = ATG_Ets_CIS: Attagene CIS-FACTORIAL HepG2 Assay for human Erythroblast Transformation Specific (ETS) (AID 2282941); details: HepG2 ETS cis-reporter transcription, actives raise or lower the signal
Procedure, shortened: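 HepG2 cells transfected with multiple cis-regulated reporter units measuring endogenous ETS-driven transcription, 24 h after dosing. Reporter mRNA quantified by RT-PCR with capillary electrophoresis; bidirectional fit relative to DMSO.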

[8] = biological target: Hepatocyte nuclear factor 3-beta (Homo sapiens) (UniProt Q9Y261); assay: ATG_FoxA2_CIS: Attagene CIS-FACTORIAL HepG2 Assay for human Forkhead box A2 (FOXA2) (AID 2282942); details: HepG2 cis-reporter transcription factor activity, 24 h; actives raise or lower the signal
Chain of Hepatocyte nuclear factor 3-beta (Homo sapiens) (Q9Y261 whole entry, looked up): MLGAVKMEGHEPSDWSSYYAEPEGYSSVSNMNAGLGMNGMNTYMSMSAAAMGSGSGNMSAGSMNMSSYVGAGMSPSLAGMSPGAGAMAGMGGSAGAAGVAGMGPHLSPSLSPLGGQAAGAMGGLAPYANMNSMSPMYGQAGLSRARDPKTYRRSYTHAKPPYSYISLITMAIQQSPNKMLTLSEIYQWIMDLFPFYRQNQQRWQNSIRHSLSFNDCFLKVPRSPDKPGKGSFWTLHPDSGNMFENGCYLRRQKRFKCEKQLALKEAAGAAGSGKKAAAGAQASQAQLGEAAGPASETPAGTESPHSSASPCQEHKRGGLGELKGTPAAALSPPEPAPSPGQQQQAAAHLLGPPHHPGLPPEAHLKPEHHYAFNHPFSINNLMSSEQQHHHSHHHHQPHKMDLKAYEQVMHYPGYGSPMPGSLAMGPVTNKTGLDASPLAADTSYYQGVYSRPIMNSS
Procedure, shortened: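 Reporter transcript induction is measured by fluorescence after capillary electrophoresis of RT-PCR products from HepG2 cells exposed 24 h. Cis-regulated reporter units report endogenous factor activity; curves fitted both directions against DMSO.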

[9] = ATG_FoxO_CIS: Attagene CIS-FACTORIAL HepG2 Assay for human Forkhead box O (FoxO) (AID 2282943); details: HepG2 Attagene cis-reporter, FoxO element, mRNA; actives raise or lower the signal
Procedure, shortened: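 Human hepatoma HepG2 cells carry transiently introduced reporter transcription units controlled by cis promoter elements. Chemical treatment lasted 24 h, and mRNA signal was compared with DMSO.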

[10] = ATG_GATA_CIS: Attagene CIS-FACTORIAL HepG2 Assay for human GATA Binding Protein (AID 2282944); details: HepG2 GATA cis-element reporter, Attagene multiplex mRNA; actives raise or lower the signal
Procedure, shortened: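 Endogenous transcription factor activity was captured through cis-promoter-driven reporters in transfected HepG2 cells. After 24 h exposure, reporter transcripts were quantified by RT-PCR with fluorescent capillary electrophoresis, and responses fitted both directions against DMSO.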

[11] = ATG_GLI_CIS: Attagene CIS-FACTORIAL HepG2 Assay for human Zinc Finger Protein GLI1 (AID 2282945); details: HepG2, Attagene cis-factorial reporter mRNA, GLI element; actives raise or lower the signal
Procedure, shortened: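 Bidirectional curve fits relative to DMSO, using reporter mRNA levels from RT-PCR plus capillary electrophoresis. Cells were HepG2 transiently carrying cis-regulated reporter constructs, harvested 24 h after dosing.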

[12] = ATG_GRE_CIS: Attagene CIS-FACTORIAL HepG2 Assay for human Glucocorticoid Response Elements (GRE) (AID 2282947); details: HepG2 GRE cis-reporter, Attagene multiplex mRNA; actives raise or lower the signal
Procedure, shortened: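 Assay uses human hepatoma HepG2 cells transfected with cis-promoter reporter units, exposed 24 h. mRNA from reporters detected by RT-PCR plus capillary electrophoresis; DMSO serves as negative control and baseline.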

[13] = ATG_ISRE_CIS: Attagene CIS-FACTORIAL HepG2 Assay for human Interferon Regulatory Factor 1 (IRF1) binding to an Interferon-Stimulated Response Element (ISRE) (AID 2282948); details: HepG2 ISRE cis-reporter (Attagene), mRNA transcription readout; actives raise or lower the signal
Procedure, shortened: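 Transiently transfected HepG2 cells carrying cis-element reporter units, dosed 24 hours. Reporter mRNA quantified by RT-PCR, fluorescent primer extension, HpaI digestion and capillary electrophoresis. Bidirectional fitting relative to DMSO.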

[14] = ATG_M_32_CIS: Attagene CIS-FACTORIAL HepG2 Assay for M32 Transcription Factor (Internal Marker) (AID 2282949); details: HepG2 Attagene cis-factorial M32 reporter, mRNA; actives raise or lower the signal;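 also: background control marker of the multiplexed CIS panel rather than a real target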
Procedure, shortened: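 Internal background marker read-out: RT-PCR/capillary electrophoresis fluorescence of reporter transcripts from transiently transfected HepG2 cells after 24 h chemical exposure. Activity fitted bidirectionally relative to DMSO negative control.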

[15] = ATG_M_06_CIS: Attagene CIS-FACTORIAL HepG2 Assay for M06 Transcription Factor (Internal Marker) (AID 2282950); details: HepG2 Attagene CIS-FACTORIAL M06 internal marker reporter; actives raise or lower the signal
Procedure, shortened: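 Steps: transfect HepG2 with multiplexed cis-element reporter constructs; dose chemical 24 h; extract RNA with DNase treatment; reverse-transcribe, PCR-amplify, 6-FAM label, HpaI digest; separate fragments by capillary electrophoresis. Activity fitted both directions versus DMSO.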

[16] = biological target: Hypoxia-inducible factor 1-alpha (Homo sapiens) (UniProt Q16665); assay: ATG_HIF1a_CIS: Attagene CIS-FACTORIAL HepG2 Assay for human Hypoxia Inducible Factor 1 (HIF1A) (AID 2282951); details: HepG2 Attagene cis-factorial HIF1a reporter transcription; actives raise or lower the signal
Chain of Hypoxia-inducible factor 1-alpha (Homo sapiens) (Q16665 whole entry, looked up): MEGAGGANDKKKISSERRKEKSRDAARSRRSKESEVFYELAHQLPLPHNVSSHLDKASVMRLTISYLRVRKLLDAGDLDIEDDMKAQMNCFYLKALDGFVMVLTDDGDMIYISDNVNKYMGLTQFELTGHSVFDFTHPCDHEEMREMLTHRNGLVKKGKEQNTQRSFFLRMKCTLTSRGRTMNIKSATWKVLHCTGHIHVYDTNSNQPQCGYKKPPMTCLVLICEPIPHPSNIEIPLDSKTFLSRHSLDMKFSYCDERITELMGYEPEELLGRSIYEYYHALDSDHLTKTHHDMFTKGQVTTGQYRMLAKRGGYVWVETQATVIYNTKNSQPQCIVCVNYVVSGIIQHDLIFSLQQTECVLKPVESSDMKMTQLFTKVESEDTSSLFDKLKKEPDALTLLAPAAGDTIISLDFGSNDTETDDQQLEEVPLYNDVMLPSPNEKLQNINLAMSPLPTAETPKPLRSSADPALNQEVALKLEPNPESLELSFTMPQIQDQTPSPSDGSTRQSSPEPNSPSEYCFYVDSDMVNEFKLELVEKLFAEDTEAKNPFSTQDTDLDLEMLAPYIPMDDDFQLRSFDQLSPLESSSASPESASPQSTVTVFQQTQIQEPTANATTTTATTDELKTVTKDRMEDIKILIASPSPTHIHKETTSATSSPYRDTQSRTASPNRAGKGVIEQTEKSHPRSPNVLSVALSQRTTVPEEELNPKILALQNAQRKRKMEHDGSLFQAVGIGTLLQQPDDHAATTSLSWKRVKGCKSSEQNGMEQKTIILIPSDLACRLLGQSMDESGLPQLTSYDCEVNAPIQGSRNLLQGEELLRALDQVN
Procedure, shortened: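 Fluorescence intensity of capillary-separated, 6-FAM-labelled reporter amplicons gives mRNA induction in HepG2 cells carrying transfected cis-promoter reporter units; cells exposed 24 h, responses fitted up or down from DMSO.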

[17] = biological target: Hepatocyte nuclear factor 6 (Homo sapiens) (UniProt Q9UBC0); assay: ATG_HNF6_CIS: Attagene CIS-FACTORIAL HepG2 Assay for human Hepatocyte Nuclear Factor 6 (HNF6) (AID 2282952); details: HepG2 Attagene cis-factorial HNF6 reporter transcription; actives raise or lower the signal
Chain of Hepatocyte nuclear factor 6 (Homo sapiens) (Q9UBC0 whole entry, looked up): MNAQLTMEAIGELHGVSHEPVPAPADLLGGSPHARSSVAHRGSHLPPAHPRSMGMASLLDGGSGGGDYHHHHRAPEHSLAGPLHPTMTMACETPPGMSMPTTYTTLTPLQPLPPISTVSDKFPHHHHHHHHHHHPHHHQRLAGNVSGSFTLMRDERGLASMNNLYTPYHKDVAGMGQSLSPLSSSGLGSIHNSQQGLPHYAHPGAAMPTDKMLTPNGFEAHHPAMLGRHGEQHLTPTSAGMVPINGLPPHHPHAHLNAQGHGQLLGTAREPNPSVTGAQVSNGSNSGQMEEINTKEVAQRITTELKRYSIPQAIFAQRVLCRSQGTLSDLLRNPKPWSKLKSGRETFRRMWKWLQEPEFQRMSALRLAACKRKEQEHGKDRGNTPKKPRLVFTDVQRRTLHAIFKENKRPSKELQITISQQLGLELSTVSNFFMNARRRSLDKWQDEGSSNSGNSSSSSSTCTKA
Procedure, shortened: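 HepG2 cells transiently transfected with cis-element-driven multiple reporter transcription units, dosed 24 h; reporter mRNA quantified by RT-PCR, FAM primer extension, HpaI digestion and capillary electrophoresis; bidirectional fit versus DMSO baseline.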

[18] = biological target: Heat shock factor protein 1 (Homo sapiens) (UniProt Q00613); assay: ATG_HSE_CIS: Attagene CIS-FACTORIAL HepG2 Assay for human Heat Shock Transcription Factor 1 (HSE) (AID 2282953); details: HepG2 HSE cis-reporter, Attagene RNA transcription; actives raise or lower the signal
Chain of Heat shock factor protein 1 (Homo sapiens) (Q00613 whole entry, looked up, the tested form may be a part): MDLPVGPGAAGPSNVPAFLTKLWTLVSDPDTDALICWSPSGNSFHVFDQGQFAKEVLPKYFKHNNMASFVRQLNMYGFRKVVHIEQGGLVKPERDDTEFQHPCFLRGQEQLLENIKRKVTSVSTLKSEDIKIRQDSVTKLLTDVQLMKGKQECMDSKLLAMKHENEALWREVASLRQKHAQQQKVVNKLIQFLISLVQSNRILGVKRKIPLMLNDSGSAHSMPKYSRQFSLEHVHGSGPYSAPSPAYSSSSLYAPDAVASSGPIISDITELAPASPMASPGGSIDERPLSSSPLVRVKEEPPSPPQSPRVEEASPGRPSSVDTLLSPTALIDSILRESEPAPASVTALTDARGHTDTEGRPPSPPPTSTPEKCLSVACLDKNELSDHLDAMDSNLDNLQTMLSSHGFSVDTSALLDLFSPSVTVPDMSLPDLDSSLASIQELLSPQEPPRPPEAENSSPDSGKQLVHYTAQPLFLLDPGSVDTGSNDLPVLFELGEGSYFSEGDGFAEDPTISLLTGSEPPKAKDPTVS
Procedure, shortened: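 Cells were transfected with cis-element-driven reporter constructs, dosed for 24 h, then total RNA was reverse-transcribed and reporter cDNA amplified, FAM-labelled and digested with HpaI. Fragments were resolved by capillary electrophoresis; gain or loss was fitted against DMSO.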

[19] = ATG_MRE_CIS: Attagene CIS-FACTORIAL HepG2 Assay for human Metal Responsive Element (MRE) (AID 2282954); details: HepG2 MRE cis-reporter transcription, Attagene multiplex; actives raise or lower the signal
Procedure, shortened: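 After a 24 h chemical exposure, transiently transfected HepG2 cells yield RNA whose reporter sequences are amplified, FAM-labelled and sized by capillary electrophoresis. Curves are fitted bidirectionally relative to DMSO.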

[20] = biological target: Bile acid receptor (Homo sapiens) (UniProt Q96RI1); assay: ATG_IR1_CIS: Attagene CIS-FACTORIAL HepG2 Assay for human Nuclear Receptor Subfamily 1 Group H Member 4 (NR1H4), IR1 submotif (AID 2282946); details: IR1 reporter transcription, actives raise or lower the signal
Chain of Bile acid receptor (Homo sapiens) (Q96RI1 whole entry, looked up, the tested form may be a part): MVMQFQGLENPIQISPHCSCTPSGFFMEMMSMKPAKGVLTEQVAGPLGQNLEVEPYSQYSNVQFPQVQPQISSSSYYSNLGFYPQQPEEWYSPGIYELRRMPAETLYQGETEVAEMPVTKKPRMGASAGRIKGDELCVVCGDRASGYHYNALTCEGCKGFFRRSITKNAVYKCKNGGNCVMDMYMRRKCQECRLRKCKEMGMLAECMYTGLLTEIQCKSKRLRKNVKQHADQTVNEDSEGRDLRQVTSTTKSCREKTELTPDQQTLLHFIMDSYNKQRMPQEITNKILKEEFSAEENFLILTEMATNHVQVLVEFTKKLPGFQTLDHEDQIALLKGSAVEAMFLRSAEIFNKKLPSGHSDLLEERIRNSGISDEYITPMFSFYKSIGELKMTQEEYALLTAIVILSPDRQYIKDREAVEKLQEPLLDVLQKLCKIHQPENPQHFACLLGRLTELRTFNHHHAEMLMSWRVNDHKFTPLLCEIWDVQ
Procedure, shortened: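 Cells (human HepG2) carry transiently transfected cis-promoter reporter transcription units. Compounds are incubated 24 h, total RNA is reverse-transcribed and amplified, and labelled fragments are resolved by capillary electrophoresis. Curves use DMSO as baseline.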

Measured: AC50

Nc1ccc(O)c([N+](=O)[O-])c1
inactive: [1] | [2] | [3] | [4] | [5] | [6] | [7] | [8] | [9] | [10] | [11] | [12] | [13] | [14] | [15] | [16] | [17] | [18] | [19]

OCCCc1ccccc1
inactive: [1] | [2] | [3] | [4] | [5] | [6] | [7] | [8] | [9] | [10] | [11] | [12] | [13] | [14] | [15] | [16] | [17] | [18] | [19]

CC(C)CC(=O)OCc1ccccc1
inactive: [1] | [2] | [3] | [4] | [5] | [6] | [7] | [8] | [9] | [10] | [11] | [12] | [13] | [14] | [15] | [16] | [17] | [18]

CCCC/C=C/C=C\C=O
active: [4] 100 µM | [11] 128 µM | [20] 71.6 µM | [13] 100 µM | [18] 157 µM | [19] 100 µM
inactive: [1] | [2] | [3] | [5] | [6] | [7] | [8] | [9] | [10] | [14] | [15] | [16] | [17]
